Measurements reported in the supplement of paper PMC13380429.

Tested on: Vero E6 infected with SARS-CoV-2
Test: morphology score (similarity to uninfected cells); higher = more like uninfected cells
Conditions: 24 h

Structure (SMILES) | morphology score
O=C(O)c1cc2ccccc2s1 (10 µM) | 0.0676
O=C1NC(=O)/C(=C/c2cccc(C(F)(F)F)c2)S1 (10 µM) | 0.00293
COc1ccc2nc3ccc(Cl)cc3c(SCCCN)c2c1 (10 µM) | 0.0488
CC(=O)OCC1=C(C(=O)O)N2C(=O)[C@@H](NC(=O)Cc3cccs3)[C@H]2SC1 [cephalothin] (10 µM) | -0.0126
C[C@H](Cc1ccc(O)c(O)c1)[C@@H](C)Cc1ccc(O)c(O)c1 [masoprocol] (10 µM) | 0.0645
C[C@H](Cn1cnc2c(N)ncnc21)OCP(=O)(O)O [tenofovir] (10 µM) | -0.0359
CCn1cc(-c2cccc(C(F)(F)F)c2)c2sc(C(=N)NC3CCS(=O)(=O)CC3)cc2c1=O (10 µM) | -0.122
CC(C)NCC(O)c1ccc2ccccc2c1 (configuration not stated) [pronethalol] (10 µM) | -0.0652
Nc1nc2cc(-c3ccc4ncc(C(=O)N5CCOCC5)n4c3)ccc2o1 (10 µM) | 0.241
CN/C(=N\CCSCc1nc[nH]c1C)NC#N [cimetidine] (10 µM) | 0.151
Cc1ccc(F)cc1C(=O)Nc1ccc(C(=O)N2Cc3cccn3Cc3ccccc32)c(Cl)c1 [lixivaptan] (10 µM) | 0.0414
CCO/N=C(\C(=O)N[C@@H]1C(=O)N2C(C(=O)[O-])=C(Sc3nc(-c4cc[n+](C)cc4)cs3)CS[C@H]12)c1nsc(NP(=O)(O)O)n1 [ceftaroline-fosamil] (10 µM) | 0.242
NC(=O)c1ccc[n+]([C@@H]2O[C@H](COP(=O)([O-])OP(=O)(O)OC[C@H]3O[C@@H](n4cnc5c(N)ncnc54)[C@H](O)[C@@H]3O)[C@@H](O)[C@H]2O)c1 [nadide] (10 µM) | -0.0496
COC[C@@H](NC(C)=O)C(=O)NCc1ccccc1 [Lacosamide] (10 µM) | -0.1
COc1ccccc1Oc1c(NS(=O)(=O)c2ccc(C(C)(C)C)cc2)nc(-c2ncccn2)nc1OCCO [bosentan] (10 µM) | 0.0268
CC(=O)O[C@]1(C(C)=O)CC[C@H]2[C@@H]3C[C@H](C)C4=CC(=O)C=C[C@]4(C)[C@@]3(F)[C@@H](O)C[C@@]21C [fluorometholone-acetate] (10 µM) | 0.0758
CCCCCCCC/C=C/CCCCCCCC(=O)OC[C@H]1O[C@@H](n2ccc(N)nc2=O)C(F)(F)[C@@H]1O [gemcitabine-elaidate] (0.833333 µM) | 0.0895
O=[N+]([O-])c1cc(O)c(O)c([N+](=O)[O-])c1 (10 µM) | 0.123
CC(C)C[C@@H](C=O)NC(=O)[C@H](CC(C)C)NC(=O)[C@H](CC(C)C)NC(=O)OCc1ccccc1 (10 µM) | 0.514
CCc1cc2c(s1)-n1c(C)nnc1CN=C2c1ccccc1Cl [etizolam] (10 µM) | -0.0349
CN(C)CCN(Cc1ccccc1)c1ccccn1 [tripelennamine] (10 µM) | -0.0386
CC(=O)Nc1ccc(NC(=S)NC(=O)c2ccc(C(C)(C)C)cc2)cc1 [tenovin-1] (10 µM) | -0.0316
c1ccc(-c2n[nH]c3c2oc2ccccc23)cc1 (10 µM) | 0.0627
Cc1ccccc1N1CCN(CCc2nnc3n2CCCC3)CC1 [dapiprazole] (10 µM) | 0.109
FC(F)(F)c1cc(CO[C@H]2CCCN[C@H]2c2ccccc2)cc(C(F)(F)F)c1 (10 µM) | 0.777
N[C@H]1CC[C@H](N[C@@H]2C[C@H]2c2ccccc2)CC1 (10 µM) | 0.432
CC1(C)CC(=O)c2c(C(F)(F)F)nn(-c3ccc(C(N)=O)c(N[C@H]4CC[C@H](O)CC4)c3)c2C1 (10 µM) | 0.196
CCOc1ccc(-n2c([C@@H](C)N(Cc3cccnc3)C(=O)Cc3ccc(OC(F)(F)F)cc3)nc3ncccc3c2=O)cc1 (racemic) (10 µM) | 0.181

Tested on: Vero E6 infected with SARS-CoV-2
Test: SARS-CoV-2 infection rate relative to infected DMSO; higher = more infection, active = 60 or less
Conditions: 24 h

Structure (SMILES) | SARS-CoV-2 infection rate
C[C@]12CCC(=O)C=C1CC[C@@H]1[C@@H]2[C@@H](O)C[C@@]2(C)[C@H]1CC[C@]2(O)C(=O)COP(=O)(O)O [hydrocortisone-phosphate] (10 µM) | 98.5% (inactive)
COc1cc(NS(=O)(=O)c2ccc(N)cc2)nc(OC)n1 [sulphadimethoxine] (10 µM) | 103% (inactive)
Oc1cc(O)cc(O)c1 [phloroglucin] (10 µM) | 114% (inactive)
O=C(O)c1cc(-c2ccccc2)nc2ccccc12 [cinchophen] (10 µM) | 104% (inactive)
C[C@@H]1CN(c2c(F)c(F)c3c(=O)c(C(=O)O)cn(C4CC4)c3c2F)C[C@H](C)N1 [orbifloxacin] (10 µM) | 96.5% (inactive)
CCCCCCC[N+](CC)(CC)CCCCc1ccc(Cl)cc1 [clofilium] (10 µM) | 118% (inactive)
O=C(O)CCCc1ccc(N(CCCl)CCCl)cc1 [chlorambucil] (10 µM) | 94% (inactive)
Oc1cccc(-c2c3nc(c(-c4cccc(O)c4)c4ccc([nH]4)c(-c4cccc(O)c4)c4nc(c(-c5cccc(O)c5)c5ccc2[nH]5)CC4)C=C3)c1 [temoporfin] (0.833333 µM) | 111% (inactive)
O=C(Nc1ccccc1C(=O)NC1CCCCNC1=O)c1cc2ccccc2s1 (configuration not stated) (10 µM) | 99.5% (inactive)
[O-][S+](c1ccccc1)c1ccc2nnnn2n1 (configuration not stated) (0.833333 µM) | 85.5% (inactive)
C[C@@H]1NC(=O)[C@@H]2CCCN2C(=O)[C@H](CC(N)=O)NC(=O)[C@@H]2CSSC[C@H](N)C(=O)N[C@H]3CSSC[C@H](NC1=O)C(=O)N[C@@H]([C@@H](C)O)C(=O)NCC(=O)N[C@H](C(=O)N[C@@H](Cc1ccc(O)cc1)C(=O)O)CSSC[C@H](NC(=O)[C@H](Cc1ccc(O)cc1)NC(=O)[C@H](CCC(=O)O)NC3=O)C(=O)N2 [linaclotide] (10 µM) | 106% (inactive)
O=C(O)c1cc2ccccc2s1 (10 µM) | 88% (inactive)
O=C1NC(=O)/C(=C/c2cccc(C(F)(F)F)c2)S1 (10 µM) | 106% (inactive)
COc1ccc2nc3ccc(Cl)cc3c(SCCCN)c2c1 (10 µM) | 91.5% (inactive)
CC(=O)OCC1=C(C(=O)O)N2C(=O)[C@@H](NC(=O)Cc3cccs3)[C@H]2SC1 [cephalothin] (10 µM) | 102% (inactive)
C[C@H](Cc1ccc(O)c(O)c1)[C@@H](C)Cc1ccc(O)c(O)c1 [masoprocol] (10 µM) | 90% (inactive)
C[C@H](Cn1cnc2c(N)ncnc21)OCP(=O)(O)O [tenofovir] (10 µM) | 105% (inactive)
CCn1cc(-c2cccc(C(F)(F)F)c2)c2sc(C(=N)NC3CCS(=O)(=O)CC3)cc2c1=O (10 µM) | 110% (inactive)
CC(C)NCC(O)c1ccc2ccccc2c1 (configuration not stated) [pronethalol] (10 µM) | 104% (inactive)
Nc1nc2cc(-c3ccc4ncc(C(=O)N5CCOCC5)n4c3)ccc2o1 (10 µM) | 92% (inactive)

Structure (SMILES) | SARS-CoV-2 infection rate
CN/C(=N\CCSCc1nc[nH]c1C)NC#N [cimetidine] (10 µM) | 97.5% (inactive)
Cc1ccc(F)cc1C(=O)Nc1ccc(C(=O)N2Cc3cccn3Cc3ccccc32)c(Cl)c1 [lixivaptan] (10 µM) | 111% (inactive)
CCO/N=C(\C(=O)N[C@@H]1C(=O)N2C(C(=O)[O-])=C(Sc3nc(-c4cc[n+](C)cc4)cs3)CS[C@H]12)c1nsc(NP(=O)(O)O)n1 [ceftaroline-fosamil] (10 µM) | 87.5% (inactive)
NC(=O)c1ccc[n+]([C@@H]2O[C@H](COP(=O)([O-])OP(=O)(O)OC[C@H]3O[C@@H](n4cnc5c(N)ncnc54)[C@H](O)[C@@H]3O)[C@@H](O)[C@H]2O)c1 [nadide] (10 µM) | 94% (inactive)
COC[C@@H](NC(C)=O)C(=O)NCc1ccccc1 [Lacosamide] (10 µM) | 103% (inactive)
COc1ccccc1Oc1c(NS(=O)(=O)c2ccc(C(C)(C)C)cc2)nc(-c2ncccn2)nc1OCCO [bosentan] (10 µM) | 112% (inactive)
CC(=O)O[C@]1(C(C)=O)CC[C@H]2[C@@H]3C[C@H](C)C4=CC(=O)C=C[C@]4(C)[C@@]3(F)[C@@H](O)C[C@@]21C [fluorometholone-acetate] (10 µM) | 105% (inactive)
CCCCCCCC/C=C/CCCCCCCC(=O)OC[C@H]1O[C@@H](n2ccc(N)nc2=O)C(F)(F)[C@@H]1O [gemcitabine-elaidate] (0.833333 µM) | 112% (inactive)
O=[N+]([O-])c1cc(O)c(O)c([N+](=O)[O-])c1 (10 µM) | 101% (inactive)
CC(C)C[C@@H](C=O)NC(=O)[C@H](CC(C)C)NC(=O)[C@H](CC(C)C)NC(=O)OCc1ccccc1 (10 µM) | 66% (inactive)
CCc1cc2c(s1)-n1c(C)nnc1CN=C2c1ccccc1Cl [etizolam] (10 µM) | 103% (inactive)
CN(C)CCN(Cc1ccccc1)c1ccccn1 [tripelennamine] (10 µM) | 110% (inactive)
CC(=O)Nc1ccc(NC(=S)NC(=O)c2ccc(C(C)(C)C)cc2)cc1 [tenovin-1] (10 µM) | 109% (inactive)
c1ccc(-c2n[nH]c3c2oc2ccccc23)cc1 (10 µM) | 98.5% (inactive)
Cc1ccccc1N1CCN(CCc2nnc3n2CCCC3)CC1 [dapiprazole] (10 µM) | 87.5% (inactive)
FC(F)(F)c1cc(CO[C@H]2CCCN[C@H]2c2ccccc2)cc(C(F)(F)F)c1 (10 µM) | 16% (active)
N[C@H]1CC[C@H](N[C@@H]2C[C@H]2c2ccccc2)CC1 (10 µM) | 79.5% (inactive)
CC1(C)CC(=O)c2c(C(F)(F)F)nn(-c3ccc(C(N)=O)c(N[C@H]4CC[C@H](O)CC4)c3)c2C1 (10 µM) | 102% (inactive)
CCOc1ccc(-n2c([C@@H](C)N(Cc3cccnc3)C(=O)Cc3ccc(OC(F)(F)F)cc3)nc3ncccc3c2=O)cc1 (racemic) (10 µM) | 98.8% (inactive)
